From ChEMBL document CHEMBL3988442, “University of Dundee, Small-Polar-MMV Screening Library” (2021)
The campaign covered roughly 48,000 compounds. About 13,000 (27%) showed an effect of 50% or more. The list shows a part of the results.

The molecules below were run on Wolbachia pipientis (assay: Anti-Wolbachia Cell-Based Screen). Settings: 5 µM.
Type: functional
Set-up: scale not given: in the data most compounds retested in dose-response had high values

| SMILES | Percent Effect [%] |
| --- | --- |
| COc1cc(C(=O)NS(=O)(=O)c2cccc(C#N)c2)ccc1C | 0.1033 |
| c1csc(-c2cc(CN3CCN(c4nccs4)CC3)no2)c1 | 7.977 |
| CCCNC(=O)CNc1ccc2c(c1)N(C(=O)OC(C)(C)C)CCC2 | -19.09 |
| Cc1cc(C)n(C2CCCN(C(=O)Cc3csc(C)n3)C2)n1 (configuration not stated) | 1.332 |
| CC(C)c1cc(N2CCC(NS(C)(=O)=O)C2)nc(C(C)C)n1 (configuration not stated) | 107.7 |
| CCCc1cncnc1N1CCC(NCc2cc3ccccc3[nH]2)CC1 | -18.7 |
| CN(C)S(=O)(=O)N1CCC(c2ccnc(Nc3ccccn3)n2)C1 (configuration not stated) | 92.82 |
| COc1ccc(C)cc1-c1csc(Cn2ccc(=O)[nH]c2=O)n1 | -13.88 |
| CCOc1ccnc(N2CCN(Cc3ncccc3C)CC2)n1 | -12.42 |
| CCOc1ccc(Cl)c(C(=O)NC(Cc2ccccc2)C(N)=O)n1 (configuration not stated) | -4.15 |
| CC(C#N)CSc1ccccc1NCC(=O)NC(=O)NC(C)(C)C (configuration not stated) | -19.45 |
| CCN(CC)CCn1c(NC(=O)c2scnc2C)nc2ccccc21 | 105.9 |
| O=C(CN1C(=O)c2ccccc2CS1(=O)=O)c1ccccc1 | -5.153 |
| COc1ccc(CN2CCN(CCn3ccnc3)CC2)cc1F | 154.2 |
| N#Cc1ccc(CNC(=O)NCCC(=O)NC2CCCC2)c(F)c1 | 1.823 |
| O=C(NCC(O)c1ccc(F)cc1F)c1cccnc1O (configuration not stated) | -11.89 |
| CCCc1cc(C(=O)N2C[C@H](O)[C@@H](N3CCCC3)C2)ccn1 | -25.18 |
| CS(=O)(=O)NC(=O)c1cnc2c(cnn2C2CCCC2)c1 | -4.215 |
| Cn1cnc(S(=O)(=O)NCC2CCN(C(=O)Oc3ccccc3)CC2)c1 | -16.29 |
| CCN1CCN(c2ccc(CNC(=O)c3ccc(Cl)o3)cn2)CC1 | 4.733 |
| CCC(C)(C)C(=O)N1CCN(C2=NCC(C)S2)CC1 (configuration not stated) | -0.6002 |
| O=C(O)C(F)(F)F.O=S(=O)(c1cccs1)N1CC[C@@H](O)[C@@H]1Cc1ccncc1 | 6.31 |

| SMILES | Percent Effect [%] |
| --- | --- |
| Cl.Cl.c1cnc(NCc2cncc3c2CCN(Cc2ccoc2)C3)nc1 | 0.8556 |
| CC(C)(C)c1n[nH]c(C2CN(C(=O)c3cnc[nH]3)CCO2)n1 (configuration not stated) | 97.58 |
| Cc1ccc(CN2CCC3(CC2)CCN(Cc2ccoc2)CC3)cc1.O=C(O)C(F)(F)F.O=C(O)C(F)(F)F | 17.41 |
| Cc1nn(C(C)C)c(C)c1S(=O)(=O)Nc1ccc(C(=O)O)cc1 | -3.585 |
| Cc1cc(N2CCC3(CCC(=O)N(CC4CC4)C3)CC2)nc(N)n1 | -10.67 |
| CNc1nc(C(=O)N2CCN(c3cc(C)nc(C)c3)CC2)cs1 | 104.9 |
| CO[C@H]1C[C@@H](O)C12CCN(CCOc1ccc(Cl)cc1)CC2 | 86.28 |
| CCC(CN1CCCC1)n1cncc1-c1cnn(Cc2ccccc2)c1.Cl (configuration not stated) | 116 |
| CC1c2ncc(Cn3cccn3)n2CCN1c1ncccn1.O=C(O)C(F)(F)F (configuration not stated) | 86.74 |
| CN1CC(c2cc(O)nc(NCc3ccccc3Cl)n2)CC1=O (configuration not stated) | 83.2 |
| O=S(=O)(Cc1ccc(F)cc1)N1CCN(CC(O)C2CC2)CC1 (configuration not stated) | -13.11 |
| CC(C)N(C)CC(=O)NCC(Cc1ccc(F)cc1)C(N)=O (configuration not stated) | 103.5 |
| CCNC(=O)N(C)C1CCN(Cc2ncc(C)c(OC)c2C)CC1 | 110.9 |
| Cc1noc(C)c1CN1C[C@@H](NC(=O)N(C)C)[C@H](C(C)C)C1 | -17.12 |
| O=C(c1ccsc1)N1CCc2c(CNc3nccs3)n[nH]c2C1 | -7.215 |
| Cc1ccc(C(=O)Nc2cn[nH]c2)cc1C | -10.82 |
| CCC1CCCCN1S(=O)(=O)c1c(C)noc1C (configuration not stated) | -6.559 |
| C[C@]1(O)CCN(Cc2c[nH]cn2)C[C@@H]1Oc1cccc(F)c1 | 125.6 |
| O=C(CN1CCCC1c1nc(Cc2ccc(F)cc2)no1)NC1CC1 (configuration not stated) | 6.491 |
| O=C(Cc1cccs1)N1CCC2(CC1)COCCN2CC1CC1.O=C(O)C(F)(F)F | -7.1 |
| CSc1ncc(Cl)c(C(=O)NC(Cc2ccccc2)C(=O)O)n1 (configuration not stated) | 98.91 |
| CCN(CC)C(=O)CSc1nc2c(cnn2CCO)c(=O)[nH]1 | 123.9 |

| SMILES | Percent Effect [%] |
| --- | --- |
| CC(=O)NCc1nnc2n1CCN(c1ncnc3c(C)csc13)CC2 | -2.169 |
| Cn1cc(C(=O)NC[C@H]2OC[C@@H]3CCN(C4CCOCC4)C[C@@H]32)cn1.O=C(O)C(F)(F)F | -10.96 |
| COc1ccc(S(=O)(=O)N2CC(CC(=O)O)c3ccccc32)cc1 (configuration not stated) | -7.807 |
| CC(CCN(C)C)NC(=O)N1CCSC(C)(C)C1 (configuration not stated) | -16.4 |
| c1ccc(-c2noc(C3CCN(CCn4cccn4)CC3)n2)cc1 | 4.986 |
| CN1CCN(C(=O)[C@@H]2CN(C)C[C@]23COc2ccc(F)cc2C3=O)CC1 | 67.23 |
| CCOC(C)c1nc(CN2CCN(c3ncc(C)cn3)CC2)cs1 (configuration not stated) | 0.6685 |
| O=C(CCCc1ccc(Cl)cc1)N1CCN(C(=O)c2ccc[nH]2)CC1 | -0.04512 |
| CC(=O)NCC(=O)NC1CCc2c(ccc(=O)n2CC2CC2)C1 (configuration not stated) | -21.87 |
| Cn1cc(C(=O)CC2CCCN2C(=O)c2ccc(Cl)o2)cn1 (configuration not stated) | 3.308 |
| Cc1cc(C(=O)N2Cc3ccccc3OC3(CCOCC3)C2)nc(N)n1 | -4.105 |
| CC(=O)c1cnc(NCC2OCCc3ccccc32)nc1C (configuration not stated) | 8.592 |
| CS(=O)(=O)NCCc1cccc2cccnc12 | -14.96 |
| COc1ccc(OC)c(CCNc2ncc(S(N)(=O)=O)s2)c1 | -19.79 |
| NC(=O)C1CCN(c2cncc(-n3cccn3)n2)CC1 | 4.657 |
| C[C@@H]1CN(Cc2cccc(F)c2)C[C@]12CCN(Cc1cccnc1)C2=O.O=C(O)C(F)(F)F.O=C(O)C(F)(F)F | 107.3441 |
| O=C(O)c1cc(-c2ccncc2)cc(S(=O)(=O)NCc2ccccn2)c1 | -3.238 |
| CNC(=O)C1CCN(c2cc(C3CCNCC3)nc(C)n2)C1 (configuration not stated) | 9.34 |
| COCCn1cncc1CN1CCCC(C(=O)Cc2ccccc2)C1 (configuration not stated) | -2.141 |
| CCCSCC(=O)Nc1ncn(CC(=O)N2CCCCCC2)n1 | -27.1 |
| Cc1noc(-c2ccc(N3CCC(C(=O)N4CCCC4)CC3)nc2)n1 | -5.391 |
| Cc1ncc(C(=O)Nc2cncnc2N(C)C)c(Cl)c1Cl | -6.041 |

| SMILES | Percent Effect [%] |
| --- | --- |
| Cn1cc(C2CCCN2C(=O)CCCOc2ccc(F)cc2F)cn1 (configuration not stated) | 6.494 |
| CCNc1cc2c(nn1)CCN(C(=O)Cc1noc3ccccc13)C2 | 2.376 |
| CCNC(=O)[C@@H]1C[C@@H](N)CN1C(=O)Cc1cc(C)ccc1C | -80.39 |
| CCSCCC(=O)NCc1cc2n(n1)CCN(C(=O)N(C)C)C2 | -0.2016 |
| CC(=O)N1CCCN(C(=O)NCCc2ccc(Cl)s2)CC1 | 4.085 |
| CC(NC(=O)NCC1(N2CCCCC2)CCCCC1)c1nncn1C (configuration not stated) | 3.494 |
| CCOCC1CN(S(=O)(=O)N(C)C)Cc2cnn(C)c21.O=C(O)C(F)(F)F (configuration not stated) | -5.434 |
| Cc1ncccc1NC(=O)[C@@H]1CC[C@@H]2[C@@H](CCN2Cc2cnn(C)c2)O1.O=C(O)C(F)(F)F.O=C(O)C(F)(F)F.O=C(O)C(F)(F)F | -6.669 |
| CN1C[C@@H](n2cnc(-c3ccccc3)c2-c2nccn2C)C[C@H]1C(=O)O | -7.865 |
| O=C1CCN(C(=O)NCCc2c[nH]c3ccc(Cl)cc23)CCN1 | 98.23 |
| Cc1nc(Cn2c3c(ccc2=O)CC(NC(N)=O)CC3)cs1 (configuration not stated) | 99.56 |
| CC(C)c1cc(C2CCCN2C(=O)CN2C(=O)OC(C)(C)C2=O)no1 (configuration not stated) | 116.9 |
| Cc1cc2nc(CO[C@H]3CN(C)C[C@H]3F)[nH]c2cc1C | -14.61 |
| Cc1cc2[nH]c(CN3CCOC(c4ccc(Cl)cc4)C3)cc(=O)n2n1 (configuration not stated) | -2.359 |
| O=C(N[C@@H]1CN(Cc2ccoc2)[C@@H]2CCCO[C@@H]21)C1CC1.O=C(O)C(F)(F)F | 105.3 |
| CCn1cc(C(=O)N2C[C@H]3C[C@H](Oc4ccccc4)C[C@H]3C2)cn1 | 75.19 |
| Cc1cc(C2CCCN2C(=O)NCc2ccccn2)on1 (configuration not stated) | -32.12 |
| Cc1cnn(CC2CN(Cc3cccc(C(N)=O)c3)CCO2)c1 (configuration not stated) | 99.45 |
| Cc1cccc(-c2noc(CN3CCn4c(nnc4C4CC4)C3)n2)c1 | -14.41 |
| COc1ccc(C(=O)N2CCN(C(=O)c3csc(C(C)C)n3)CC2)cc1 | -4.051 |
| CC(C)CNC(=O)NC(=O)CNc1ccccc1SCC(C)C#N (configuration not stated) | 9.026 |
| O=C(NCc1nc[nH]n1)c1cc(COc2cccc(C(F)(F)F)c2)[nH]n1 | 0.1207 |

| SMILES | Percent Effect [%] |
| --- | --- |
| CCN(CCO)C(=O)Nc1ccc(OCCOC)nc1 | 0.2723 |
| Cc1nn(C)c2nc(N(Cc3ccccc3)CC3CCCO3)sc12 (configuration not stated) | 6.104 |
| O=C(NCC1CCS(=O)(=O)C1)c1sccc1-c1ccc(F)cc1 (configuration not stated) | -6.4 |
| CC1CN(C)CCN1C(=O)c1ccc(-n2cnnc2)cc1 (configuration not stated) | -8.678 |
| OC(CNCCn1cccn1)c1ccc(F)c(F)c1 (configuration not stated) | -2.779 |
| CN(Cc1ccc(CCC(C)(C)O)cc1)Cc1cccc(O)c1 | -7.089 |
| Cc1ccc(S(=O)(=O)NCC(C)C#N)cc1Br (configuration not stated) | -32.7 |
| CC(C)NC(=O)[C@@H]1Cc2[nH]cnc2CN1CCCc1ccccc1 | -2.135 |
| c1cnc(Nc2cncc(C3CCCN(c4ncccn4)C3)n2)nc1 (configuration not stated) | 144.2 |
| COc1ccc(CN(C)c2ncc(S(N)(=O)=O)s2)c(OC)c1 | -0.4358 |
| CCn1c(CN2CCCC2)nnc1C1CCN(Cc2cccnc2)CC1 | -3.145 |
| CC(C(=O)Nc1ccc(C#N)cc1)N1CCc2ccccc21 (configuration not stated) | -0.338 |
| Cc1nc(CNC(=O)Nc2ccc3c(c2)CCCN3C)sc1C | 18.83 |
| COC(=O)[C@@H]1C[C@@H](NC(=O)CN2C(=O)N(C)Cc3ccccc32)CN1C | -9.28 |
| O=C(CN1C(=O)c2ccccc2C1=O)N1CCOC2(CCOCC2)C1 | -3.799 |
| CC(C)NC(=O)CC(C)NCc1ccc(F)cc1Cl (configuration not stated) | 10.92 |
| CCCS(=O)(=O)N1CCC(n2nc(-c3cc(C)oc3C)ccc2=O)CC1 | 123.5 |
| CO[C@@H]1CC[C@H]2[C@H]1OCCN2C(=O)c1ccc(C)nc1.O=C(O)C(F)(F)F | 2.504 |
| O=C(CCn1cccn1)NCCOc1ncc(Cl)cc1Cl | 81.6 |
